Consider 5 molecules from PubChem BioAssay (NCATS).

Records with an inconclusive call do not appear. Active and inactive are the calls of the source. Unless noted, how the calls were made is not given here.

Assay [1] in a line: qHTS for Activators of Parkin Expression: LOPAC Validation Assay (FLuc Reporter) (AID 720573; active means well fitted curve in the direction sought with a large enough effect; an effect the other way counts as inactive or inconclusive; further: potency means the concentration at half of the fitted maximal effect). As to conditions: Cell line, PRKN promoter firefly luciferase reporter. In short, it runs like this: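 Cells seeded, 24 h; compounds pinned, 7-pt dose response; 24 h at 37 C/5% CO2; volume reduced; FLuc reagent 10 min RT; luminescence read. Normalization: DMSO = 0, positive control = 100%.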
Background: Quantitative high-throughput screening tests each substance at several concentrations.

The target of assay [2] is T1, Hexokinase-4 (Homo sapiens) + Glucokinase regulatory protein (Homo sapiens) (UniProt P35557+Q14397). Nature of the assay: qHTS assay for inhibitors of recombinant human GCK-GKRP interaction: Diaphorase-coupled assay (AID 743205; active means well fitted curve in the direction sought with a large enough effect; an effect the other way counts as inactive or inconclusive). The conditions noted are these: G6PDH/diaphorase resorufin fluorescence; series mostly up to 57.5 µM. In short, it runs like this:
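25 mM Hepes pH 7.6, 5 mM glucose, 0.4 mM ATP, 4 U/ml G6PDH; 10 nM each GST-GCK/FLAG-GKRP. Kinetic fluorescence read, 1/min × 30 min. Normalized: DMSO ± enzyme = max/min.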

Assay [3] concerns the target T1, Hexokinase-4 (Homo sapiens) + Glucokinase regulatory protein (Homo sapiens). Nature of the assay: qHTS assay for inhibitors of recombinant human GCK-GKRP interaction: ADP-Glo assay (AID 743206; active means well fitted curve in the direction sought with a large enough effect; an effect the other way counts as inactive or inconclusive;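 further: plate controls were DMSO plus enzyme for no effect and no enzyme for full effect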). As to conditions: ADP-Glo luminescence, 60 min, 0% = vehicle-only wells with enzyme present; series mostly up to 76.9 µM. A digest of the protocol: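 Pin-transferred compounds meet a 15 nM GST-GCK/15 nM FLAG-GKRP/2 uM S6P mix (dispense concentrations). ATP is then added to 0.4 mM final with 5 mM glucose, and the reaction runs 60 min at room temperature. ADP is quantified luminescently.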

Assay [4] has the same target. Nature of the assay: qHTS assay for inhibitors of recombinant human GCK-GKRP interaction: HTRF assay (AID 743207; active means well fitted curve in the direction sought with a large enough effect; an effect the other way counts as inactive or inconclusive;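 further: 0% = DMSO with GCK present and -100% = DMSO wells lacking GCK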). As to conditions: recombinant GCK-GKRP HTRF binding, 60 min, with sorbitol-6-phosphate; series mostly up to 57.5 µM. A digest of the protocol:
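5 nM GST-GCK + 5 nM FLAG-GKRP + 2 uM S6P, pH 7.1 buffer (25 mM Hepes, 2 mM MgCl2, 25 mM KCl, 1 mM DTT, Tween/BSA); pin-transferred cpd; anti-FLAG XL665/anti-GST K; 60 min RT; HTRF.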

Assay [5] can be described thus: qHTS Assay for Identifying Gametocytocidal Compounds (AID 743244; active means well fitted curve in the direction sought with a large enough effect; an effect the other way counts as inactive or inconclusive; further: potency means the concentration at half of the fitted maximal effect;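 on max response: on the % scale 0 is the no-effect control and ±100 the full control effect; actives lower the fluorescent signal which means gametocytes are killed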). The conditions noted are these: P. falciparum 3D7 stage III-V gametocytes, alamarBlue, 72 h; max response: stronger effect = lower value. A digest of the protocol: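 P. falciparum 3D7 stage III–V gametocytes (20,000 cells/well) were exposed to compounds for 72 h at 37 °C, 5% CO2. AlamarBlue was then added for 24 h; decreased resorufin fluorescence (Ex 525/Em 598 nm) indicated loss of viability.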

Assay [6] is described as follows: qHTS profiling of the MIPE4 collection as inhibitors of Plasmodium falciparum (3D7) proliferation (AID 743344). The conditions noted are these: P. falciparum 3D7 in erythrocytes, SYBR Green DNA fluorescence, 72 h; at 28.5 µM (top of the series) unless noted. A digest of the protocol: (§1)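 Parasite DNA was quantified by SYBR Green I fluorescence (ex 485, em 535 nm) after overnight lysis in saponin/Triton buffer at room temperature. Cultures at 0.3% parasitemia and 2.5% hematocrit were first exposed to compound for 72 h at 37 C; signals were normalised to artemisinin (0.29 uM) and vehicle wells.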

The nature of assay [7]: qHTS profiling of the MIPE4 collection as inhibitors of Plasmodium falciparum (DD2) proliferation (AID 743345). The conditions noted are these: P. falciparum Dd2 in erythrocytes, SYBR Green DNA, 72 h; at 28.5 µM (top of the series) unless noted. A digest of the protocol: as §1
The nature of assay [8]: qHTS profiling of the MIPE4 collection as inhibitors of Plasmodium falciparum (DD2) proliferation (Rep 2) (AID 743346). As to conditions: P. falciparum Dd2 in erythrocytes, SYBR Green DNA, 72 h; at 28.5 µM (top of the series) unless noted. A digest of the protocol: as §1
The nature of assay [9]: qHTS profiling of the MIPE4 collection as inhibitors of Plasmodium falciparum (HB3) proliferation (AID 743347).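 Further: plate controls were DMSO vehicle wells for no effect and artemisinin wells for full effect.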 The conditions noted are these: P. falciparum HB3 in erythrocytes, SYBR Green DNA, 72 h; at 28.5 µM (top of the series) unless noted. In short, it runs like this:
as §1

The nature of assay [10]: High-throughput drug toxicity screening in the BPDCN cell line Gen2.2 (AID 1224824).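 Further: cells exposed to compounds for 48 h before reading.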 The conditions noted are these: Gen2.2 BPDCN cells; at 45.8 µM (top of the series) unless noted. A digest of the protocol: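 Seed 500 exponentially growing Gen2.2 cells/well; add compounds by pin tool; incubate 48 h, 37 °C, 5% CO2; add CellTiter-Glo, 15 min RT; read luminescence. % activity vs DMSO (100%) and bortezomib (0%).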

The nature of assay [11]: High-throughput drug toxicity screening in the BPDCN cell line Cal-1 (AID 1224825). As to conditions: Cal-1 BPDCN cell viability, qHTS; at 45.8 µM (top of the series) unless noted. A digest of the protocol: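 Viability of the BPDCN line Cal-1 is measured as ATP-based luminescence (CellTiter-Glo) following 48 h incubation with compounds. Percent activity uses DMSO-treated wells as 100% and 9.2 uM bortezomib as 0%.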

Assay [12] is described as follows: qHTS assay for measurement of the activity of small molecule inhibitors on Zika virus induced Caspase-3 activity in human iPSC derived neural progenitor cells (hNPCs) (AID 1224857; active means well fitted curve in the direction sought with a large enough effect; an effect the other way counts as inactive or inconclusive; further: nearly all actives have a fitted effect of over 65% in size; further: potency means the concentration at half of the fitted maximal effect). As to conditions: hNPCs ZIKV-induced caspase-3/7, Caspase-Glo luminescence, 6 h; series mostly up to 45.7 µM. In short, it runs like this: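 hNPCs seeded 350 cells/well, cultured 16–20 h; compounds added 1 h before ZIKV (2 FFU/cell), 37 C 6 h. Caspase-Glo 3/7 luminescence after 30 min RT; % inhibition from induction scaled to uninfected (0%) and infected (100%) wells.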

Assay [13] is described as follows: qHTS assay for measurement of the activity of small molecule inhibitors on Zika virus induced Caspase-3 activity in human astrocytoma cells (AID 1224859; active means well fitted curve in the direction sought with a large enough effect; an effect the other way counts as inactive or inconclusive; further: potency means the concentration at half of the fitted maximal effect). As to conditions: SNB-19 ZIKV-induced caspase-3/7, luminescence, 6 h; series mostly up to 45.7 µM. In short, it runs like this: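 Luminescence read-out (Caspase-Glo 3/7, 30 min RT) of caspase activity in SNB-19 cells infected 6 h with ZIKV, 2 FFU/cell, after 1 h compound pretreatment; % inhibition from induction normalised to uninfected (0%) and infected (100%) wells.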

Assay [14] can be described thus: qHTS profiling for inhibitors of Plasmodium falciparum (3D7) proliferation (AID 743322).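 Further: infected erythrocytes exposed to compound for 72 h before lysis; 100% = DMSO vehicle wells and 0% = 0.29 µM artemisinin.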 The conditions noted are these: P. falciparum 3D7 proliferation; at 28.7 µM (top of the series). A digest of the protocol:
as §1

A short description of assay [15]: qHTS profiling for inhibitors of Plasmodium falciparum (DD2) proliferation (AID 743323). As to conditions: lower = more inhibition; at 28.7 µM (top of the series). A digest of the protocol: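 Parasite proliferation measured via DNA-dye fluorescence, as uninfected erythrocytes lack DNA. Cultures at 0.3% parasitemia and 2.5% hematocrit incubated 72 h with compound; signal scaled between vehicle and 0.29 uM artemisinin wells.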

The nature of assay [16]: qHTS profiling for inhibitors of Plasmodium falciparum (HB3) proliferation (AID 743324; active means well fitted curve in the direction sought with a large enough effect; an effect the other way counts as inactive or inconclusive;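 further: 100% = DMSO vehicle wells and 0% = artemisinin-treated control wells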). As to conditions: Plasmodium falciparum HB3 blood-stage proliferation; at 28.7 µM (top of the series). A digest of the protocol:
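SYBR Green fluorescence (485 ex/535 em) of lysed cultures, incubated overnight at room temperature in the dark, quantifies parasite DNA. Infected erythrocytes at 0.3% parasitemia and 2.5% hematocrit were exposed 72 h; values normalized to DMSO and 0.29 uM artemisinin controls.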

T1 sequence (P35557 whole entry, looked up): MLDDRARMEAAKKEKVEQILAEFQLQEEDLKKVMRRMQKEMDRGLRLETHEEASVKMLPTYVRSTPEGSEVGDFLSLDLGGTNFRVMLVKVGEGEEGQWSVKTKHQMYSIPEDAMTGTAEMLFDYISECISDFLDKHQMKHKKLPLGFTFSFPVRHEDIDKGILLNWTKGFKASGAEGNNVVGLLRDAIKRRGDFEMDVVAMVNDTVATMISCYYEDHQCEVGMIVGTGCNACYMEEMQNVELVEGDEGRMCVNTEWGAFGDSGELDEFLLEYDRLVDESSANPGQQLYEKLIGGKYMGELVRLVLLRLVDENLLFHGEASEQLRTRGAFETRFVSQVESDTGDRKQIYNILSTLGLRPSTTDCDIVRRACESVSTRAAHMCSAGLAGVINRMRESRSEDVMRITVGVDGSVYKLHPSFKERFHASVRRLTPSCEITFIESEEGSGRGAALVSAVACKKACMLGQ
T1 sequence (Q14397 whole entry, looked up): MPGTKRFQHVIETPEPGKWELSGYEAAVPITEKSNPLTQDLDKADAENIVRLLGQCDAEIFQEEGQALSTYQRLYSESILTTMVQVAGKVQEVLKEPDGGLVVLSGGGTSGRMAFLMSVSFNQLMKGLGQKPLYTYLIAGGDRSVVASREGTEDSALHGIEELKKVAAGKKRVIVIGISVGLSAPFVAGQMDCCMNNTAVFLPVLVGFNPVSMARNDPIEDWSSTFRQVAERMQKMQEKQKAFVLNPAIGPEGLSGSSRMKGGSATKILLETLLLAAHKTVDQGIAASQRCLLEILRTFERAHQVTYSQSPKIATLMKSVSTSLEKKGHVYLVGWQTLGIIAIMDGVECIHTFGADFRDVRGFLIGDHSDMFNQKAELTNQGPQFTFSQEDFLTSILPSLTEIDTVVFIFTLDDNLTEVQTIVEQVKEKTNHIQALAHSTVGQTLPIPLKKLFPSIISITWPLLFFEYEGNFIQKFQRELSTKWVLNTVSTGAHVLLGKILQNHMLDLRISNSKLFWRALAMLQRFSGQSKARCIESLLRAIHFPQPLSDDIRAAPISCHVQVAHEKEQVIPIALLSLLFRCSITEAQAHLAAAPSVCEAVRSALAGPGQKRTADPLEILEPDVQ

Take `O=c1c2ccccc2nc2n1CCc1c-2[nH]c2ccccc12`: the Potency in [1] was 0.82 µM (active); in assay [12] it was 13.2 µM (active); in [13], 7.94 µM (active). The result in assay [2], in assay [3] and in [4] was inactive. Besides, the max response in [5] is 16.8% (inactive). This molecule returned a parasite growth, % of DMSO control in assay [6] of 85.9%. In addition, the parasite growth remaining, % of DMSO control (lower = more inhibition) in [7] came out at 88.1%. The parasite growth, % of control (lower = inhibition) in assay [8] is 167%. The same molecule showed a growth, % of control in assay [9] of 85.6%. Besides, the cell viability, % of control (lower = more cytotoxic) in assay [10] was found to be 35%. Moreover, in assay [11], the viability (% of control) was found to be 72.9%.
`C[C@@H](Oc1cc(-n2cnc3ccc(CN4CCN(C)CC4)cc32)sc1C(N)=O)c1ccccc1C(F)(F)F`: in assay [5], the Potency is 18.7 µM (active). Moreover, the remaining parasite growth % (stronger effect = lower value) in assay [14] is -0.0099%. Besides, the activity, percent of control in assay [15] was 3.25%. Also, in assay [16], the remaining proliferation (% of control), lower = more inhibition is 1.38%. The molecule further displayed a parasite growth, % of DMSO control in assay [6] of 6.16%. This molecule also showed a parasite growth remaining, % of DMSO control (lower = more inhibition) in assay [7] of 7.2%. The parasite growth, % of control (lower = inhibition) in assay [8] is 13.9%. In [9], this molecule showed a growth, % of control of 6.6%. Also, in assay [10], the cell viability, % of control (lower = more cytotoxic) stood at 3.33%. In addition, the viability (% of control) in assay [11] was 3.46%. The Potency entry in assay [12] and in assay [13] was “inactive” each time.
In the case of `Cn1cc(-c2[nH]c3cc(NC(=O)[C@H](N)C4CCCCC4)cc4c3c2C=NNC4=O)cn1`, the Potency in assay [5] is 23.5 µM (active). Moreover, in assay [14], the remaining parasite growth % (stronger effect = lower value) is -2.18%. In addition, in assay [15], the activity, percent of control is -0.309%. Moreover, in [16], the remaining proliferation (% of control), lower = more inhibition was -1.93%. In assay [6], this molecule registered a parasite growth, % of DMSO control of 3.34%. Further, the parasite growth remaining, % of DMSO control (lower = more inhibition) in assay [7] was 5.92%. In addition, the parasite growth, % of control (lower = inhibition) in assay [8] worked out at 4.04%. This molecule also came in with a growth, % of control in [9] of 2.91%. Further, in [10], the cell viability, % of control (lower = more cytotoxic) was 28.9%. Besides, in [11], the viability (% of control) is 4.56%. In addition, the Potency entry in assay [12] and in assay [13] was “inactive” each time.
For the molecule `COC(=O)C[C@](O)(CCCC(C)(C)O)C(=O)O[C@@H]1C(OC)=C[C@]23CCCN2CCc2cc4c(cc2[C@H]13)OCO4`, the cell viability, % of control (lower = more cytotoxic) in [10] was 131%. The viability (% of control) in [11] is 134%. The Potency entry in assay [12] and in assay [13] was “inactive” in each case.
Take `COc1ccc(OC)c(-c2nnc3ccc(-c4ccc(OC)c(O[C@@H]5CCOC5)c4)nn23)c1`: the max response in [5] is -15.7% (inactive). In addition, the remaining parasite growth % (stronger effect = lower value) in [14] was -0.0314%. For the same molecule, the activity, percent of control in [15] is 0.138%. In [16], the remaining proliferation (% of control), lower = more inhibition came to 0.357%. In addition, the parasite growth, % of DMSO control in assay [6] came to 5.33%. In assay [7], this molecule had a parasite growth remaining, % of DMSO control (lower = more inhibition) of 6.53%. Moreover, in [8], the parasite growth, % of control (lower = inhibition) amounted to 16%. The molecule also returned a growth, % of control in [9] of 8.79%. The cell viability, % of control (lower = more cytotoxic) in [10] worked out at 6.73%. Further, the viability (% of control) in assay [11] worked out at 3.56%. Also, the Potency entry in assay [12] and in [13] was “inactive” each time.
